Several values for one entry are separate records, joined by “and”; a condition that tells them apart may be missing. Identical values can stand only once. Some compounds were tested as several samples or in several runs, with calls that do not always agree. Activity calls are given as the source filed them. Rule for the calls: active = hit-call score of the fitted dose curve at least 0.9, where 1 is the maximum; inactive = score below 0.9.
test: APR_HepG2_CellCycleArrest_72hr: Apredica 72-hour HepG2 Assay for Cell Cycle Arrest (AID 2282914); conditions: high-content imaging, actives raise or lower the signal
Procedure, shortened: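 Using multiplexed high-content imaging, HepG2 nuclei stained with Hoechst 33342 (2 ug/mL) were analysed for DNA content after fixation and permeabilization. Treatment lasted 72 hr across 0.39–200 uM in duplicate with final DMSO 0.5% v/v; DMSO served as negative control.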

SMILES	outcome	AC50
OCCOc1ccccc1	inactive	–
CC1(c2ccc(Oc3ccccc3)cc2)OC(=O)N(Nc2ccccc2)C1=O (stereo not given)	inactive	–
CC(C)(C)C(O)C(Oc1ccc(Cl)cc1)n1cncn1 (stereo not given)	inactive	105 µM (active) and 88.3 µM (active) and 39.4 µM (active)
O=S1OCC2C(CO1)C1(Cl)C(Cl)=C(Cl)C2(Cl)C1(Cl)Cl (stereo not given)	–	95.3 µM (active)
CC(C)OC(=O)Nc1cccc(Cl)c1	inactive	–
COP(=S)(OC)Oc1ccc([N+](=O)[O-])cc1	inactive	–
O=C(O)C(F)(F)C(F)(F)C(F)(F)C(F)(F)C(F)(F)C(F)(F)C(F)(F)F	inactive	–
Cc1[nH]c(=O)n(C(C)(C)C)c(=O)c1Cl	inactive	–
O=[N+]([O-])c1c(Cl)c(Cl)c(Cl)c(Cl)c1Cl	–	81.9 µM (active)
CCCN(CCOc1c(Cl)cc(Cl)cc1Cl)C(=O)n1ccnc1	inactive	–
O=S(=O)(O)C(F)(F)C(F)(F)C(F)(F)C(F)(F)C(F)(F)C(F)(F)C(F)(F)C(F)(F)F	inactive	–
Oc1cc(Cl)ccc1Oc1ccc(Cl)cc1Cl	inactive	18.9 µM (active) and 11.6 µM (active)
CCC(C)(NC(=O)c1cc(Cl)c(C)c(Cl)c1)C(=O)CCl (stereo not given)	inactive	–
CNC(=O)Oc1ccccc1OC(C)C	inactive	–
CNC(=O)CSP(=S)(OC)OC	inactive	–
O=C1c2ccccc2C(=O)N1SC(Cl)(Cl)Cl	inactive	–
ClC1C(Cl)C(Cl)C(Cl)C(Cl)C1Cl (stereo not given)	inactive	141 µM (active)
[2H]C1([2H])[n+]2ccccc2-c2cccc[n+]2C1([2H])[2H]	–	75.1 µM (active)
COC(=O)c1ccccc1CS(=O)(=O)NC(=O)Nc1nc(OC)cc(OC)n1	inactive	–
CC[C@H](C)[C@H]1O[C@]2(C=C[C@@H]1C)C[C@@H]1C[C@@H](C/C=C(\C)[C@@H](O[C@H]3C[C@H](OC)[C@@H](O[C@H]4C[C@H](OC)[C@@H](O)[C@H](C)O4)[C@H](C)O3)[C@@H](C)/C=C/C=C3\CO[C@@H]4[C@H](O)C(C)=C[C@@H](C(=O)O1)[C@]34O)O2 (tested in a mixture with another compound)	–	21.6 µM (active)
CNC(=O)Oc1cccc(N=CN(C)C)c1	–	64.1 µM (active)
Clc1ccccc1-c1nnc(-c2ccccc2Cl)nn1	inactive	–
Cc1cc(C)nc(NC(=O)NS(=O)(=O)c2ccccc2C(=O)OC2COC2)n1	inactive	–
O=C(O)COc1ccc(Cl)cc1Cl	inactive	–
COC(=O)c1ccccc1S(=O)(=O)NC(=O)N(C)c1nc(C)nc(OC)n1	inactive	–
Oc1ccc(Cl)cc1Cc1ccccc1	inactive	86.3 µM (active) [middle of 4 runs]

test: APR_HepG2_CellLoss_72hr: Apredica 72-hour HepG2 Assay for Cell Loss (AID 2282915); conditions: high-content imaging
Procedure, shortened: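 Cell number comes from Hoechst 33342-labelled nuclei, imaged at 20x after 3.7% formaldehyde fixation. Dosing was 0.39–200 uM, ten concentrations in duplicate, 0.5% DMSO final, for 72 h. Bidirectional fit relative to DMSO baseline.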

SMILES	outcome	AC50
OCCOc1ccccc1	inactive	–
CC1(c2ccc(Oc3ccccc3)cc2)OC(=O)N(Nc2ccccc2)C1=O (stereo not given)	–	32.6 µM (active)
CC(C)(C)C(O)C(Oc1ccc(Cl)cc1)n1cncn1 (stereo not given)	inactive	90.5 µM (active) and 96.3 µM (active) and 36.1 µM (active)
O=S1OCC2C(CO1)C1(Cl)C(Cl)=C(Cl)C2(Cl)C1(Cl)Cl (stereo not given)	–	100 µM (active)
CC(C)OC(=O)Nc1cccc(Cl)c1	inactive	–
COP(=S)(OC)Oc1ccc([N+](=O)[O-])cc1	inactive	–
O=C(O)C(F)(F)C(F)(F)C(F)(F)C(F)(F)C(F)(F)C(F)(F)C(F)(F)F	inactive	108 µM (active)
Cc1[nH]c(=O)n(C(C)(C)C)c(=O)c1Cl	inactive	–
O=[N+]([O-])c1c(Cl)c(Cl)c(Cl)c(Cl)c1Cl	inactive	–
CCCN(CCOc1c(Cl)cc(Cl)cc1Cl)C(=O)n1ccnc1	–	30.8 µM (active)
O=S(=O)(O)C(F)(F)C(F)(F)C(F)(F)C(F)(F)C(F)(F)C(F)(F)C(F)(F)C(F)(F)F	–	111 µM (active) [middle of 5 runs]
Oc1cc(Cl)ccc1Oc1ccc(Cl)cc1Cl	–	35.3 µM (active) and 26.9 µM (active) and 67 µM (active)
CCC(C)(NC(=O)c1cc(Cl)c(C)c(Cl)c1)C(=O)CCl (stereo not given)	inactive	–
CNC(=O)Oc1ccccc1OC(C)C	inactive	–
CNC(=O)CSP(=S)(OC)OC	inactive	–
O=C1c2ccccc2C(=O)N1SC(Cl)(Cl)Cl	–	30.8 µM (active)
ClC1C(Cl)C(Cl)C(Cl)C(Cl)C1Cl (stereo not given)	inactive	57.2 µM (active)
[2H]C1([2H])[n+]2ccccc2-c2cccc[n+]2C1([2H])[2H]	–	35.1 µM (active)
COC(=O)c1ccccc1CS(=O)(=O)NC(=O)Nc1nc(OC)cc(OC)n1	inactive	–
CC[C@H](C)[C@H]1O[C@]2(C=C[C@@H]1C)C[C@@H]1C[C@@H](C/C=C(\C)[C@@H](O[C@H]3C[C@H](OC)[C@@H](O[C@H]4C[C@H](OC)[C@@H](O)[C@H](C)O4)[C@H](C)O3)[C@@H](C)/C=C/C=C3\CO[C@@H]4[C@H](O)C(C)=C[C@@H](C(=O)O1)[C@]34O)O2 (tested in a mixture with another compound)	inactive	–
CNC(=O)Oc1cccc(N=CN(C)C)c1	–	96.5 µM (active)
Clc1ccccc1-c1nnc(-c2ccccc2Cl)nn1	–	39.7 µM (active)
Cc1cc(C)nc(NC(=O)NS(=O)(=O)c2ccccc2C(=O)OC2COC2)n1	inactive	–
O=C(O)COc1ccc(Cl)cc1Cl	inactive	–
COC(=O)c1ccccc1S(=O)(=O)NC(=O)N(C)c1nc(C)nc(OC)n1	inactive	–
Oc1ccc(Cl)cc1Cc1ccccc1	inactive	70 µM (active) [middle of 6 runs]

Source: PubChem BioAssay (EPA / NIEHS)
